# Measured values published in the supplement of paper PMC10646978.
# ± gives the standard deviation.
# Legend:
# Settings in all cases: modulator concentration 10 µM
# [1] = tested on: RAW-Dual (murine macrophage reporter line); test: NF-kB reporter (SEAP) activity fold change vs agonist alone; higher = enhanced NF-kB activity
# Summary of the method: (§1)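 Compound reached 10 μM final in each well by pin transfer, onto RAW-Dual murine macrophage reporter cells seeded at 50 000 per well in 384-well plates. After 1 hour at 37 °C, the cells were stimulated overnight with a PRR agonist. SEAP in the supernatant was read with QUANTI-Blue at 620 nm absorbance for NF-κB, and Lucia luciferase was read with QUANTI-Luc luminescence for IRF. Each signal was turned into fold change against the mean agonist-only control on the same plate, and two replicate plates were averaged with propagated errors.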
# [2] = tested on: RAW-Dual (murine macrophage reporter line); test: IRF reporter (Lucia luciferase) activity fold change vs agonist alone; higher = enhanced IRF activity
# Summary of the method: as §1
# [3] = tested on: RAW-Dual (murine macrophage reporter line); test: viability score (confluency relative to resting cells, overnight) (fraction); higher = more viable, active = viable (0.7 or more)
# Summary of the method: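 Overnight exposure to 10 μM final compound was carried out on RAW-Dual macrophages in 384-well plates. IncuCyte software generated two confluency masks over all wells imaged with IncuCyte. The viability score gives confluency in relation to resting cells. A compound met the cutoff if each mask exceeded 70% of resting cells.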
# [4] = agonist: CpG ODN 1826 0.5 ug/mL
SMILES,"NF-kB reporter [1, 4]",NF-kB reporter ([1]; agonist: LPS 0.1 ug/mL),NF-kB reporter ([1]; agonist: MPLA […]),IRF reporter ([2]; agonist: 3'3'-cGAMP 10 ug/mL),IRF reporter ([2]; agonist: LPS 0.1 ug/mL),IRF reporter ([2]; agonist: MPLA […]),viability score [3]
COc1ccc(CNc2oc(-c3ccc(COc4ccccc4C)o3)nc2C#N)cc1,1.48 ± 0.11,1.31 ± 0.074,2.3 ± 0.054,1.3 ± 0.073,0.887 ± 0.1,1.34 ± 0.32,0.934 (active)
Cl.Clc1ccc2nsnc2c1NC1=NCCN1,0.8 ± 0.14,0.932 ± 0.14,0.993 ± 0.076,0.791 ± 0.066,0.995 ± 0.17,1.06 ± 0.23,1 (active)
NCC(O)CNCCc1ccccc1 (centres undefined),0.782 ± 0.067,1.02 ± 0.13,1.22 ± 0.069,0.575 ± 0.021,1.12 ± 0.12,1.02 ± 0.093,1 (active)
CN1CCC(=C2c3ccccc3C=Cc3ccccc32)CC1 [Prestw-103],0.516 ± 0.038,0.833 ± 0.056,1.01 ± 0.053,0.72 ± 0.067,0.905 ± 0.1,0.915 ± 0.12,0.293 (inactive)
CCOc1nc2cccc(C(=O)O)c2n1Cc1ccc(-c2ccccc2-c2nn[nH]n2)cc1,1.09 ± 0.15,1.17 ± 0.38,0.976 ± 0.054,0.907 ± 0.069,1.26 ± 0.31,0.98 ± 0.13,1.01 (active)
Cc1ccc(-n2nc(C(C)(C)C)cc2NC(=O)Nc2ccc(OCCN3CCOCC3)c3ccccc23)cc1,0.68 ± 0.13,0.658 ± 0.052,0.784 ± 0.077,1.19 ± 0.058,0.741 ± 0.14,0.844 ± 0.1,1.02 (active)
CCCC1CCC(c2ccc(C(=O)NNC(=O)c3ccc(C4CCC(CCC)CC4)cc3)cc2)CC1 (centres undefined),0.984 ± 0.059,1.01 ± 0.07,0.936 ± 0.059,0.898 ± 0.035,1.43 ± 0.11,1.13 ± 0.21,1.01 (active)
CC1(C)OC(=O)NC1=O [Prestw-829],1 ± 0.076,1.07 ± 0.065,0.958 ± 0.024,0.93 ± 0.051,0.958 ± 0.13,1.01 ± 0.12,0.998 (active)
CC1(C)NC(=O)N(c2ccc([N+](=O)[O-])c(C(F)(F)F)c2)C1=O,1.26 ± 0.41,1.11 ± 0.23,0.897 ± 0.052,0.868 ± 0.035,1.17 ± 0.21,1.25 ± 0.2,0.968 (active)
Cc1ccc(C=CC(=O)O)cc1S(=O)(=O)NCCO,1.04 ± 0.2,0.884 ± 0.075,1.05 ± 0.095,0.988 ± 0.077,1.16 ± 0.2,0.979 ± 0.32,0.984 (active)
CC(C)=CCC/C(C)=C/CC/C(C)=C/CSc1ccccc1C(=O)O,1.32 ± 0.071,0.929 ± 0.074,2.18 ± 0.19,0.18 ± 0.011,0.52 ± 0.084,0.721 ± 0.16,0.902 (active)
CCN(CC)c1ccc(C2Nc3ccccc3-c3nnc(SC)nc3O2)c(OC)c1 (centres undefined),0.889 ± 0.07,0.986 ± 0.066,0.985 ± 0.059,0.954 ± 0.024,1.39 ± 0.24,0.87 ± 0.076,1.01 (active)
COc1ccc2c(Cl)c(C(=O)N3CCc4ccccc4C3)sc2c1,0.875 ± 0.13,0.87 ± 0.052,1.81 ± 0.77,0.845 ± 0.05,1.38 ± 0.095,1.48 ± 0.13,1.01 (active)
COC(=O)N[C@H](C(=O)N[C@@H](Cc1ccccc1)[C@@H](O)CN(Cc1ccc(-c2ccccn2)cc1)NC(=O)[C@@H](NC(=O)OC)C(C)(C)C)C(C)(C)C.O=S(=O)(O)O,1.78 ± 0.14,1.27 ± 0.1,1.46 ± 0.15,0.886 ± 0.064,1.02 ± 0.061,1.14 ± 0.1,1.01 (active)
NS(=O)(=O)c1ccc(C(=O)O)cc1,0.892 ± 0.066,0.94 ± 0.096,1.06 ± 0.096,1.01 ± 0.054,1.01 ± 0.18,1 ± 0.31,0.994 (active)
OCCN(CCO)CC(O)Cn1c2ccc(Cl)cc2c2cc(Cl)ccc21 (centres undefined),0.232 ± 0.013,0.503 ± 0.042,0.407 ± 0.024,0.695 ± 0.032,2.78 ± 0.18,1.52 ± 0.18,0.0946 (inactive)
O=C(CCc1csc(NC(=O)c2ccco2)n1)Nc1ccc(Cl)cc1,0.9 ± 0.069,0.87 ± 0.071,0.973 ± 0.097,0.883 ± 0.045,1.44 ± 0.23,1.55 ± 0.43,0.974 (active)
COC(=O)C1=C(C)N(C)C(C)=C(C(=O)OC)C1c1cccc(C(F)(F)F)c1,0.884 ± 0.069,1.07 ± 0.093,0.955 ± 0.082,0.995 ± 0.035,1.32 ± 0.22,0.976 ± 0.073,1.01 (active)
Cc1cc(C)c(NC(=O)c2ccc(Oc3nccs3)cc2)c(C)c1,0.893 ± 0.039,1.12 ± 0.098,1.22 ± 0.18,0.844 ± 0.048,0.939 ± 0.21,1.06 ± 0.42,1.01 (active)
O=C(NC(=S)Nc1ccc2[nH]c(=O)[nH]c2c1)c1ccc(F)cc1,0.943 ± 0.095,1.03 ± 0.066,0.933 ± 0.064,0.927 ± 0.032,1.26 ± 0.13,1.05 ± 0.16,1.01 (active)
O=C(c1ccco1)c1nc2c(n1O)CCCCC2,1.12 ± 0.073,0.995 ± 0.089,1.03 ± 0.028,0.998 ± 0.07,0.971 ± 0.078,1.03 ± 0.1,1 (active)
CC1=C(C(N)=O)C(c2cccs2)NC(=O)N1 (centres undefined),0.974 ± 0.086,1.03 ± 0.12,0.944 ± 0.034,1.01 ± 0.15,0.963 ± 0.045,0.942 ± 0.063,0.999 (active)
CC(=O)Oc1ccc2c(C)c(Cl)c(=O)oc2c1C,1.14 ± 0.24,1.01 ± 0.08,0.96 ± 0.1,0.93 ± 0.024,1.25 ± 0.19,1.19 ± 0.16,1.01 (active)
CCc1sc2sncc2c1Br,0.199 ± 0.022,0.817 ± 0.06,1.17 ± 0.11,0.315 ± 0.014,0.713 ± 0.14,0.549 ± 0.076,0.895 (active)
CC(C)NCC(O)COCCOc1ccc(C(C)(C)C)cc1.Cl (centres undefined),0.593 ± 0.039,1.06 ± 0.079,1.13 ± 0.079,0.569 ± 0.034,1.31 ± 0.14,1.57 ± 0.37,0.934 (active)
Cc1cc(C(=O)N2CCC(Oc3cccc4cccnc34)CC2)c(C)o1,1.1 ± 0.073,1.1 ± 0.12,0.81 ± 0.066,1.02 ± 0.092,1.07 ± 0.15,1.07 ± 0.23,1.01 (active)
COc1ccc(C(=O)ON=C(N)c2ccc(OC)c(OC)c2)cc1OC,0.825 ± 0.096,0.878 ± 0.09,0.971 ± 0.086,0.933 ± 0.078,1.1 ± 0.07,1.13 ± 0.11,1.01 (active)
